Sampled rows, rich in hits. Any-hit rate of the full collection: about 4%.
LMP1 NFkB inh = EBV LMP1-driven NF-kappaB luciferase reporter inhibitors, primary screen, cell-based, luminescence, single point; LMP1-induced NF-kappaB luciferase reporter cells; inhibition, % at 12.5 µM; actives 0.69% (n = 350,000); in the data active = inhibition above about 41%;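 also: 0% = neutral control wells and 100% = reference inhibitor control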
TRPM1 prom inh = inhibitors of MITF-dependent TRPM1 promoter reporter, primary screen, cell-based, SK-MEL-5, single point, luciferase; SK-MEL-5 TRPM1 promoter luciferase, 24 h; actives 0.83% (n = 330,000); inhibition, % at 12.5 µM;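 active = mean inhibition across replicates of 60% or more, whatever share of single replicates reaches that level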
TWEAK-Fn14 inh = inhibitors of TWEAK-Fn14 signaling, primary screen, luciferase reporter cells, uHTS | TWEAK-stimulated Fn14 reporter cells, luciferase luminescence, 8 h | inhibition, % at 10 µM | actives 2% (n = 360,000) | AID 1159606, 2016; in the data active = inhibition above about 50%
TROY signal inh = inhibitors of TROY-driven NF-kB signaling, primary screen, Q293 LMP1-TROYcd cells, NF-kB luciferase, uHTS. Q293 LMP1-TROYcd NF-kB luciferase reporter, 4 h. inhibition, % at 10 µM. actives 0.98% (n = 360,000);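 active = compounds whose plate-normalised and pattern-corrected inhibition of the luciferase reporter signal at the single screening dose is 50% or more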
Peg3 prom inh = Peg3 promoter-driven luciferase inhibitors, primary screen, cell-based, HeLa, luciferase luminescence; HeLa PEG-Prom luciferase reporter, overnight; inhibition, % at 20 µM; actives 1.7% (n = 360,000);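 active = inhibition of at least 50% at 20 µM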
HIF-2a inh = HIF-2a reporter inhibitors, primary screen, luminescence, 786-0 RCC cells | 786-0 RCC cells HIF-2a reporter, luciferase luminescence, overnight | inhibition, % at 18.8 µM | actives 0.72% (n = 360,000);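 active = inhibition of the luminescence signal of 40% or more relative to plate controls, in a single-dose primary screen at 18.75 µM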
* hit, by the source's call; . = not tested or not shown.

SMILES | LMP1 NFkB inh | TRPM1 prom inh | TWEAK-Fn14 inh | TROY signal inh | Peg3 prom inh | HIF-2a inh
Cc1cccnc1C(NC(=O)C1CCN(CCOc2ccc(Cl)cc2Cl)CC1)c1ccc(Cl)cc1 (stereo not drawn) | . | . | -12 | 4 | 77* | -24
Cc1c(NC(=O)CSc2ccc(Cl)cc2)cccc1-c1nc2ncccc2o1 | 13 | -1 | 43 | 47 | 11 | -15
O=C(CCCO)NC1Cc2ccccc2C1 | -2 | 12 | 60* | 2 | 6 | 20
O=C(COC(=O)c1ccccc1-n1cnnn1)c1ccc(F)cc1 | 4 | -55 | 53* | 64* | -157 | -110
COc1ccc(CCN2C(=O)COc3ccccc3C2C(=O)Nc2ccc3c(c2)OCCO3)cc1OC (stereo not drawn) | . | . | -9 | -7 | . | -31
CCCC(=O)N1CCN(c2ccc(NC(=O)c3ccc([N+](=O)[O-])o3)cc2Cl)CC1 | -29 | 91* | 37 | 22 | 111* | 90*
O=C(NC(=S)Nc1ccc2c(c1)OCCO2)c1ccco1 | -4 | -82 | 24 | -22 | -223 | -200
O=C(CSc1nnc2nnc3ccccc3n12)N1CCOCC1 | 19 | 59 | 64* | 68* | 1 | -7
N#Cc1ccc(-c2nc3cc(Cl)ccc3c(=O)n2O)cc1 | 15 | -6 | 18 | 23 | 20 | 33
CC(C(=O)N1CCCC1)N(c1ccc(Cl)cc1)S(C)(=O)=O (stereo not drawn) | -2 | . | -1 | 1 | 13 | 15
O=C(CSc1ncccc1C(=O)O)Nc1ccc2c(c1)OCCO2 | -5 | -9 | 26 | 41 | 13 | 14
CCCCCCn1cc(CN2CC(N3CCCCC3)CS2(=O)=O)nn1 (stereo not drawn) | . | . | 6 | -10 | . | 11
Cc1ccc(C(=O)Oc2coc(CSc3nnc(NC(=O)C4CC4)s3)cc2=O)cc1C | -3 | -6 | 44 | 82* | -75 | 7
COC(=O)C[C@H]1CC[C@H](NC(=O)Nc2ccccc2F)[C@@H](CO)O1 | . | . | . | . | . | 1
O=C(O)C1=C[C@H](c2cccs2)C[C@H](OCc2ccc(CO)cc2)O1 | -2 | 13 | 1 | 20 | -10 | 0
Cc1ccc(F)cc1C(=O)N1CCCC(C)(C(=O)NS(=O)(=O)C2CC2)C1 (stereo not drawn) | . | . | 1 | 6 | 21 | 7
Clc1cccc(Cc2c(-c3ccco3)nc3ccc(Cl)cn23)c1 | . | . | 64* | -2 | -11 | 18
Cc1nc(/N=C\c2ccc(N(C)C)cc2)sc1C | -9 | 6 | 6 | 9 | -31 | -12
CCOc1cc(/C=N\NC(=O)c2ccc(NC(=O)C(C)(C)C)cc2)ccc1OC(=O)c1ccc(C)cc1 | -2 | 17 | -57 | 4 | 27 | 10
Cc1ccc(C=NNC(=O)c2cc(-c3cccnc3)nc3ccccc23)o1 | -7 | 27 | -8 | 3 | 22 | 14
COc1cccc(C(=O)N/N=C(/c2ccccc2)c2ccccn2)c1 | 40 | 66* | -53 | -19 | 86* | -15
COc1ccc(-c2cc(-c3ccccc3)no2)cc1 | -22 | -43 | 69* | 18 | -108 | -150
CCN(CC)c1ccc(/C=N/NC(=O)c2ccco2)c(O)c1 | 69* | 0 | -17 | -19 | -93 | -298
CC(O)c1cccc(NC(=O)CC(c2ccccc2)c2ccccc2)c1 (stereo not drawn) | 2 | 16 | 86* | -2 | 2 | 9
COc1cc(-c2cnc3c(NC(C)=O)cc(-c4ccc(N5CCN(C)CC5)cc4)cn23)cc(OC)c1OC | . | . | 54* | 63* | 42 | 39
SMILES | LMP1 NFkB inh | TRPM1 prom inh | TWEAK-Fn14 inh | TROY signal inh | Peg3 prom inh | HIF-2a inh
Cc1cc2ncc(-c3cccs3)nc2cc1C | -25 | 9 | 71* | 12 | -31 | -30
COC(=O)[C@]12CCCCC=C1N(CCC1=CCCCC1)C(=O)[C@H](CC(=O)NCCCCc1ccccc1)C2 | . | . | 25 | -1 | . | 7
CCCCN(C)CCCNC(=O)c1cc(-c2cccnc2)nc2ccccc12 | -4 | -3 | -12 | -25 | 4 | 7
COc1cc(/C=C2/SC(=S)N(CC(=O)NNC(=O)c3ccc(F)cc3)C2=O)cc(OC)c1OC | -13 | . | -16 | -14 | 18 | 11
COc1ccc(CCNc2ncnc3[nH]ncc23)cc1OC | 2 | 10 | 26 | 7 | 21 | 1
CN(CC(=O)NCCN1CCOCC1)S(=O)(=O)c1ccc(Cl)cc1 | 1 | -10 | 0 | 10 | 10 | 9
CCOc1cc(/C=N/NC(=O)c2cc(-c3cccc(OC)c3)nc3ccccc23)ccc1O | . | . | 78* | 58* | -4 | -19
Cc1ccc(Nc2nc3c(c(=O)[nH]2)CCCC3)cc1 | -9 | -34 | -23 | -33 | -176 | -259
CC1CCN(c2ccc(-c3cccc(NC(=O)c4ccco4)c3)nn2)CC1 | 18 | -35 | 53* | 22 | -116 | -80
COC(=O)c1cccc(NC(=O)c2ccc3c(c2)C(=O)N(C(C)(C)C)C3=O)c1 | -1 | -8 | 15 | 32 | -5 | -97
OC(COC1CCCCC1)CN1CCCCC1 (stereo not drawn) | -7 | -2 | 3 | -11 | -5 | 2
O=C1C(Cl)=C(NCCN2CCCCC2)C(=O)c2ccccc21 | 13 | 99* | 93* | 54* | 99* | 87*
CCCN(CC(=O)Nc1ccccc1OC)C(=O)Cn1c(=O)oc2ccccc21 | -5 | 18 | -21 | -28 | -4 | -6
CC(C)(C)CC(C)(C)NC1=CC(=O)OC12CCCCC2 | 0 | -7 | -3 | -3 | 2 | 8
Cc1cc2ncc(-c3ccc(Cl)cc3)cn2n1 | -7 | -82 | -6 | -53 | -229 | -231
COc1ccc(S(=O)(=O)NC(=O)C2(C)CCN2C(=O)Cc2cc(F)ccc2F)cc1 (stereo not drawn) | . | . | 15 | 9 | 7 | 7
CC(C)C(=O)N1CCN(c2ccc(NC(=O)COc3ccccc3[N+](=O)[O-])cc2)CC1 | 12 | 39 | 75* | 49 | 91* | -6
CC(C)(C)c1ccc(C(=O)Nc2nnc(SCC(=O)NCC3CCCO3)s2)cc1 (stereo not drawn) | 49* | 26 | 71* | 6 | -41 | -1
Cc1ccc(NC(=O)c2ccco2)c(NC(=O)Cc2cccs2)c1 | 5 | 8 | 0 | 23 | 1 | -4
CCc1ccc2nc(N(CCCN(C)C)C(=O)c3ccc(S(=O)(=O)N4CCCC4)cc3)sc2c1 | -14 | -15 | -4 | -14 | -55 | -9
